# Compound activity from PubChem.
# CCHF vOTU inh-1: CCHFV vOTU protease inhibitors, primary screen, biochemical, Pep-AMC substrate, fluorescence; Crimean-Congo hemorrhagic fever virus L polyprotein viral ovarian tumor (vOTU) protease …; inhibition, % at 11.5 µM; actives 0.55% (n = 370,000); AID 651958, 2012
# RecA intein inh: Mtb RecA intein splicing inhibitors, primary screen, biochemical, fluorescence, HTS; Protein RecA (Mycobacterium tuberculosis (strain ATCC 25618 / H37Rv)), P9WHJ3; cell-free RecA intein splicing; actives 0.75% (n = 290,000); inhibition, % (concentration not given with the values); AID 2221, 2009; in the data active = inhibition above about 30%
# SARS 3CLpro inh: SARS-CoV 3CLpro protease inhibitors, primary screen, biochemical, quenched FRET. Replicase polyprotein 1ab (Severe acute respiratory syndrome coronavirus), P0C6X7. recombinant SARS-CoV 3CLpro, quenched FRET peptide cleavage. inhibition, % at 6 µM. actives 0.14% (n = 290,000); in the data active = inhibition above about 12%
# PriA SSB inh: inhibitors of Klebsiella pneumoniae PriA binding to SSB C-terminal tail, primary screen, biochemical, AlphaScreen; PriA–SSB C-terminal tail interaction (Klebsiella pneumoniae); AlphaScreen SSBct-PriA binding, biotinylated peptide; inhibition, % at 33 µM; actives 0.6% (n = 430,000); in the data active = inhibition mostly above about 37%, no sharp cut-off; inactive = mostly below about 20%
# VHR inh abs: VHR1 phosphatase inhibitors, primary screen, biochemical, absorbance, uHTS; recombinant VHR phosphatase, pNPP absorbance; inhibition, % at 13.3 µM; actives 0.52% (n = 290,000); in the data active = inhibition above about 50%
# Target sequence (P51452 whole entry, looked up): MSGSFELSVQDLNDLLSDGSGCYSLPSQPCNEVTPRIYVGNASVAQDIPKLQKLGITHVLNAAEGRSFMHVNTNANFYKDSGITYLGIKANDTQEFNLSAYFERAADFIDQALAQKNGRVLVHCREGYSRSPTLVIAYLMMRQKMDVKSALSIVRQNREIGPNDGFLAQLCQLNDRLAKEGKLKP
# CCHF vOTU inh-2: CCHFV vOTU protease inhibitors, confirmation, biochemical, Pep-AMC substrate, fluorescence | shares compounds with CCHF vOTU inh-1 | inhibition, % at 11.5 µM | Recombinant CCHFV vOTU | actives 17% (n = 1,900)
# A number is an active result; . = inactive; / = no result shown. A selection: hits, their analogues and other compounds. The true share with any hit is near 1.7%. Rule as the data show it, unless noted: active = inhibition above about 30%; inactive = the rest.
SMILES,CCHF vOTU inh-1,RecA intein inh,SARS 3CLpro inh,PriA SSB inh,VHR inh abs,CCHF vOTU inh-2
O=C1OC(c2cccs2)=N/C1=C\c1ccc(-c2ccccc2Cl)o1,32,.,.,.,.,.
NC(=NN=CCc1ccccc1)C(N)=NN=CCc1ccccc1,/,/,/,.,/,/
CCCN1CCCc2cc(CCNC(=O)C(=O)Nc3ccc(C(C)C)cc3)ccc21,/,/,/,.,/,/
CCC(COC)Oc1cc(NCc2ccccc2)c2ncn(C(C)C)c2c1 (stereo not drawn),70,/,/,63,/,69
CC(C)(c1ccccc1)c1ccc(OCCn2cnc3ccccc3c2=O)cc1,31,.,.,.,.,.
COCC(=O)NCC1CCC(c2nc3ccccc3[nH]2)CC1 (stereo not drawn),/,/,/,.,/,/
COc1ccc(NC(=O)c2sc(=O)n(Cc3ccc(F)c(Cl)c3)c2C)cc1OC,31,/,/,/,/,.
O=c1c(O)c(-c2ccc(O)c(O)c2)oc2cc(O)cc(O)c12,31.5,.,.,.,.,.
CCC(=O)N1CCN(c2ccc(NC(=S)NC(=O)c3cc4ccccc4o3)cc2)CC1,34,.,.,.,.,.
Cc1cccc(-n2ncc3c(N)ncnc32)c1,30.4,.,.,.,.,.
Cc1nn(-c2ccccc2)c2c1C(c1c(C)[nH]c(C#N)c1C)C(C#N)=C(N)O2 (stereo not drawn),.,.,.,.,.,/
O=C(NCc1ccc2c(c1)OCO2)N1CCCCC1,/,/,/,.,/,/
Cc1oc2ccc(OCc3ccccc3)cc2c1C(=O)Nc1ccccc1F,/,/,/,.,/,/
CCOc1ccc(CC(=O)NCC(c2ccco2)N(C)C)cc1 (stereo not drawn),/,/,/,.,/,/
CN(C)C1C(=O)C(C(N)=O)=C(O)C2(O)C(=O)C3=C(O)c4c(O)cccc4C(C)(O)C3CC12 (stereo not drawn),/,.,.,.,.,/
CC1CCN(CC(O)COc2ccc(C(=O)c3ccc(Cl)cc3)cc2)CC1 (stereo not drawn),/,/,/,.,/,/
COc1nc(-c2ccccc2)cc(-c2ccc(OC)c(OC)c2)n1,.,.,.,.,.,/
Cc1cc(C)c(S(=O)(=O)NCC(c2ccco2)N2CCc3ccccc3C2)c(C)c1 (stereo not drawn),30,.,/,.,/,.
O=C(NCCn1nc(-c2ccco2)ccc1=O)c1cccc(C(F)(F)F)c1,/,/,/,.,/,/
O=C1Nc2ccccc2-n2nnnc2C1N1CCN(c2ccc(C(F)(F)F)cc2[N+](=O)[O-])CC1 (stereo not drawn),32.4,/,/,/,/,.
Cc1ccc(CS(=O)(=O)CCC(=O)NCCN2CCCCC2C)cc1 (stereo not drawn),.,.,.,.,.,/
COc1cccc(NP(=O)(Oc2ccccc2)Oc2ccccc2)c1,29.9,.,.,.,.,.
C/C(=C\C(=O)c1cccnc1)Nc1ccc(O)cc1,95,.,.,/,.,.
O=C1C(Cl)=C(NCCN2CCOCC2)C(=O)c2ccccc21,43.4,.,.,.,.,62.1
O=[N+]([O-])c1nn(-c2ccc3c(c2)OCCO3)n(O)c1=NC1CCCCC1,.,.,.,.,.,/
SMILES,CCHF vOTU inh-1,RecA intein inh,SARS 3CLpro inh,PriA SSB inh,VHR inh abs,CCHF vOTU inh-2
C=CCC[C@H](Cc1ccc(F)cc1)C(=O)OC[C@@H](Cc1c[nH]c2ccccc12)NC(=O)[C@@H](CC=C)CC(=O)N[C@@H](CO)Cc1ccccc1,31.8,/,/,.,/,.
Cc1ccc(-n2c3nc(=O)[nH]c(=O)c-3cc3cc([N+](=O)[O-])ccc32)cc1C,31,/,.,.,.,.
CC(C)(C)N(Cc1nc(-c2ccccc2)no1)C(=O)c1ccc2c(c1)OCO2,29.8,.,.,.,.,.
CCOc1cccc(CNc2ccc(O)cc2)c1OCc1ccccc1Cl,44,.,.,.,.,.
Cn1ccc2c(N(Cc3ccccc3)Cc3ccccc3)cc3c(c21)C1CCC3O1 (stereo not drawn),43.5,/,/,/,/,.
CCCCCCCCn1c(NS(=O)(=O)c2ccc3ccccc3c2)c(S(=O)(=O)c2ccc(C)cc2)c2nc3ccccc3nc21,/,/,/,.,/,/
Cc1cc2n(n1)C(c1ccc3c(c1)OCO3)Nc1c(C)cccc1-2 (stereo not drawn),.,.,.,.,.,/
CCN1CCN(C2=C(NS(=O)(=O)c3ccc(Br)cc3)C(=O)c3ccccc3C2=O)CC1,78.1,.,.,.,.,.
